In the library only some 4.2% were active in any assay of this set; here they are far more common.
SMARCA2 activ: SMARCA2 (BRM) function activators, primary screen, cell-based, luminescence, high throughput; activation, % at 9.1 µM; MG213 cells, MMTV-luciferase reporter, dexamethasone, overnight; AID 652017, 2013; 370,000 tested, 1% active; in the data active means activation above about 7.8%;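 further: 0% = vehicle wells and 100% = reference activator wells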
ssDAF-12 act: S. stercoralis DAF-12 nuclear receptor activators, primary screen, cell-based, luminescence, HEK293, GRIP1 co-expression, lit1-tk-luc. Nuclear hormone receptor DAF-12 (Strongyloides stercoralis). HEK293 ssDAF-12/GRIP1 lit1-tk-luc reporter; % of 3 µM dafachronic acid response. activation, % at 6.8 µM. 370,000 tested, 1% active. AID 652126, 2013;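 active means activation above the mean over all tested compounds plus 3 SD, cut at about 0.9% in these data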;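 further: 0% = DMSO-only wells and 100% = 3 µM delta7-dafachronic acid wells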
hgDAF-12 ag: H. glycines DAF-12 receptor agonists, primary screen, cell-based, luminescence, HEK293, GAL4 fusion, UAS-luciferase; Nuclear hormone receptor DAF-12 (Heterodera glycines), GAL4 fusion; HEK293 GAL4-hgDAF12 UAS-luciferase reporter, agonist luminescence; normalized to butyrate control; activation, % at 6.8 µM; 370,000 tested, 1.8% active; AID 687014, 2013;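 active means activation above a cutoff set at the mean of all screened compounds plus 3 SD, cut at about 10% in these data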;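 further: 0% = DMSO wells and 100% = sodium butyrate wells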
hcDAF12 agonist: H. contortus DAF-12 nuclear receptor activators, primary screen, cell-based, luminescence, HEK293, lit1-tk-luc reporter; 370,000 tested, 1.4% active; HEK293 hcDAF-12 lit1-tk-luc reporter; 0% DMSO, 100% Δ7-dafachronic acid; activation, % at 6.8 µM;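 active means activation above the mean of all tested compounds plus 3 SD, cut at about 5.5% in these data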;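 further: 100% = response to 3 µM Δ7-dafachronic acid high control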
DAX1 inh: DAX1 (NR0B1) inhibitors on StAR promoter, primary screen, cell-based, luminescence, SF-1 (NR5A1), full-length DAX-1 | HEK293T StAR-luciferase reporter, SF-1/DAX-1 repression relief | inhibition, % at 6.8 µM | 370,000 tested, 1.1% active | AID 652010, 2013;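 active means inhibition above the mean over all tested compounds plus 3 SD, cut at about 3.6% in these data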;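 further: 0% = DAX-1 cells with DMSO and 100% = cells lacking DAX-1 with DMSO; higher inhibition means more luminescence from relief of DAX-1 repression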
LXRb hcDAF ctr: LXR agonists, Gal4 luciferase reporter, confirmation, counter-screen for hcDAF-12 agonist project, cell-based, luminescence, HEK293, H. contortus campaign. AID 743027, 2013. HEK293 Gal4-LXR tk-luc reporter, 24 h; normalized: DMSO 0%, positive control 100%. activation, % at 6.8 µM. 3,400 tested, under 10 active. shares compounds with hcDAF12 agonist;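 active means mean percent activation of the reporter above a cutoff set as the average over tested compounds plus their standard deviation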
Target sequence (P55055 whole entry, looked up, the tested form may be a part): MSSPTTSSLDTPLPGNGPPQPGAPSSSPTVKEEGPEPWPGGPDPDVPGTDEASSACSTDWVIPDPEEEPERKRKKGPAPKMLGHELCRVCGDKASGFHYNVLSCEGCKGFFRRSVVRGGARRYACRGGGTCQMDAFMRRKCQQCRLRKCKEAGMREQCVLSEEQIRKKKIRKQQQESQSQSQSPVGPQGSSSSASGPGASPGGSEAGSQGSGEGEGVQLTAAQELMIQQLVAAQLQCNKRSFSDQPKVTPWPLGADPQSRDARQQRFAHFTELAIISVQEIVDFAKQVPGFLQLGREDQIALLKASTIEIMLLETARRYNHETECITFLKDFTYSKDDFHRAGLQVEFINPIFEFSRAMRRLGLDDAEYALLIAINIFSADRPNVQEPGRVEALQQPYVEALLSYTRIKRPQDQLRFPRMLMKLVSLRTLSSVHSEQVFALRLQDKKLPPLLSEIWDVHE
hcDAF12 ag: H. contortus DAF-12 receptor agonists, confirmation, cell-based, luminescence, HEK293, lit1-tk-luc, triplicate; HEK293 hcDAF-12 lit1-tk-luc reporter; % of Δ7-dafachronic acid response; 3,400 tested, 61% active; shares compounds with hcDAF12 agonist; activation, % at 6.8 µM;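 active means mean activation across triplicate tests above the threshold derived from the earlier primary screen, cut at about 5.5% in these data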;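 further: 0% = DMSO only wells and 100% = 3 µM Δ7-dafachronic acid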
* = called active by the depositor; . = not tested or not shown.

SMILES	SMARCA2 activ	ssDAF-12 act	hgDAF-12 ag	hcDAF12 agonist	DAX1 inh	LXRb hcDAF ctr	hcDAF12 ag
COc1cccc(/C=C2/SC(=S)N(CC(=O)NNC(=O)c3ccccc3OC)C2=O)c1	-1	0	2	8.5*	0	0	5
C/C(=N\NC(=O)c1ccccc1)c1c(C)[nH]n(-c2ccccc2)c1=O	1	0	7	9.2*	1	0	-1
CC(=O)c1c(O)c2ccccc2n(C)c1=O	-3	0	1	5	0	.	.
Cc1ccc(NCC(=O)N/N=C/c2cc3ccccc3nc2Cl)cc1	7	2.0*	14*	7.6*	1	0	5.6*
N#CCOc1ccccc1CNC[C@H]1O[C@@H](n2cnc(C(N)=O)n2)[C@H](O)[C@@H]1O	-5	-1	-1	-1	3	.	.
COc1cc(C(C#N)N2N=C(c3ccccc3)CC2c2ccccc2)ccc1O (stereo unspecified)	2	1.4*	12*	7.9*	1	0	3
COc1ccc2c(c1)CN1CN(C3CCCC3)S(=O)(=O)CC21 (stereo unspecified)	-5	0	5	-1	-1	.	.
O=C1c2cccc3c(N4CCOCC4)c([N+](=O)[O-])cc(c23)C(=O)N1c1cccc2ccccc12	1	-1	0	6.8*	0	0	-1
Clc1ccc(-c2ccc(SCc3ccccn3)nn2)cc1	0	1	7	2	1	.	.
CCOc1ccc(NC(=O)Nc2cccs2)cc1	5	1	11*	7.3*	3	1	5
CN(C)c1nc(N)nc(-c2nc3ccccc3s2)n1	6	1.6*	11*	9.3*	3	2	16*
CC(=O)c1ccc2c3c(cccc13)C(=O)N(CCc1ccccc1)C2=O	7	3.0*	8	8.4*	1	1	9.7*
COc1ccc(C(=O)NCCS(=O)(=O)N2CCCCCC2)cc1	-1	0	1	-1	-2	.	.
COc1ccc([N+](=O)[O-])cc1C1NN=C(c2ccccc2O)S1 (stereo unspecified)	2	1	6	6.9*	0	0	4
CCc1ccc(N=Nc2ccc(O)c3[nH]cnc23)cc1	4	1.0*	8	7.8*	1	0	8.6*
CN(C)c1oc(/C=C/c2ccccc2)nc1C#N	0	0	8	6.7*	2	1	6
CCOC(=O)Nc1ccc2c(c1)C(=NNC(N)=S)c1ccccc1-2	3	-2	-5	-3	-5	.	.
Cc1cccc(C)c1NC(=O)C(NC(=O)c1ccccn1)c1ccc([N+](=O)[O-])cc1 (stereo unspecified)	-1	-1	1	1	0	.	.
Cc1cc(C(=O)N/N=C/c2cccn2C)no1	0	-1	3	2	0	.	.
Cn1c(=O)c(C(=O)CN2CCc3ccccc32)c(N)n(Cc2ccccc2)c1=O	-2	1	4	8.0*	0	0	2
Cc1ccc(C(=O)Nc2nc3ccccc3n2CCN2CCCC2)cc1	4	2.7*	14*	9.1*	4.3*	1	8.5*
COC(=O)[C@]12C[C@H](CC(=O)NCc3ccc(C)o3)C(=O)N(Cc3ccc(Cl)cc3Cl)C1=C[C@H](C1CCCC1)O[C@@H]2C	-5	0	2	-1	-2	.	.

Compound activity (PubChem)
